PubChem BioAssay (NCI)
This is part of a sample that, as a whole, favours compounds with a hit. Of some 79,000 tested, about 15% had one in any assay. A number with no mark means an inactive call. The source made the active and inactive calls. Cut-off read from the data, not from the text of the source: active = growth inhibition above about 70%; inactive = the rest.

Legend:
[1] = NCI Yeast Anticancer Drug Screen. Data for the rad50 strain (AID 155);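 note: 0% = growth of vehicle-only cultures of the same strain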; conditions: S. cerevisiae rad50 strain growth inhibition; at 50.0 µM; active compounds read high
Procedure, shortened: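 Yeast carrying a defined DNA repair defect were exposed to test compounds, and growth was compared with vehicle-treated controls to give percent inhibition.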

[2] = NCI Yeast Anticancer Drug Screen. Data for the mec2-1 strain (AID 157); conditions: S. cerevisiae mec2-1 strain, at 50.0 µM, active compounds read high
Procedure, shortened: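 Vehicle-treated cultures served as reference for growth inhibition of compound-exposed mec2-1 yeast.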

[3] = NCI Yeast Anticancer Drug Screen. Data for the sgs1 mgt1 strain (AID 161);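 note: 0% = growth of cultures given vehicle only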; conditions: S. cerevisiae sgs1 mgt1 strain, at 50.0 µM, active compounds read high
Procedure, shortened: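 Genetically altered yeast, compound exposure, growth inhibition relative to vehicle.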

[4] = NCI Yeast Anticancer Drug Screen. Data for the cln2 rad14 strain (AID 165);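 note: 0% = growth equal to vehicle treated cultures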; conditions: S. cerevisiae cln2 rad14 strain, at 50.0 µM, active compounds read high
Procedure, shortened: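 Each compound was tested on cln2 rad14 yeast. Inhibition of growth was calculated against vehicle-exposed controls.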

[5] = NCI Yeast Anticancer Drug Screen. Data for the bub3 strain (AID 167); conditions: S. cerevisiae bub3 mutant strain, at 50.0 µM, active compounds read high
Procedure, shortened: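 Compounds were applied to a genetically altered yeast strain carrying a cell-cycle control defect. Growth inhibition was scored against vehicle-treated controls.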

[6] = NCI Yeast Anticancer Drug Screen. Data for the mlh1 rad18 strain (AID 175); conditions: S. cerevisiae mlh1 rad18 strain growth inhibition; at 50.0 µM; active compounds read high
Procedure, shortened: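 Vehicle-treated cultures served as the reference for growth inhibition in a yeast strain carrying DNA damage repair alterations exposed to each compound.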

## CSc1nc2nc(C)c(C)nc2c(=O)[nH]1
[1]
  growth inhibition: -21.9%
[2]
  growth inhibition: -19.4%
[3]
  growth inhibition: -43.5%
[4]
  growth inhibition: 3.9%
[5]
  growth inhibition: -0.75%
[6]
  growth inhibition: -32%

## COC(=O)/C(=C\c1ccccc1N)c1cc2c(cc1Br)OCO2
[1]
  growth inhibition: 84.2% (active)
[2]
  growth inhibition: 40.2%
[3]
  growth inhibition: 82.4% (active)
[4]
  growth inhibition: 41.4%
[5]
  growth inhibition: 44.3%
[6]
  growth inhibition: 68.1%

## O=c1[nH]c(=O)n(COC(CO)CO)cc1-c1ccccc1
[1]
  growth inhibition: -24.4%
[2]
  growth inhibition: -31.8%
[3]
  growth inhibition: 2.65%
[4]
  growth inhibition: -4.15%
[5]
  growth inhibition: -18.4%
[6]
  growth inhibition: -19.9%

## CCn1c2c(c3ccccc31)[C@@H](c1ccc(Cl)cc1)CC1C(=O)N(c3ccccc3)C(=O)C21 (some centres undefined)
[1]
  growth inhibition: 17.8%
[2]
  growth inhibition: 33.3%
[3]
  growth inhibition: 14.8%
[4]
  growth inhibition: -8.05%
[5]
  growth inhibition: 38.4%
[6]
  growth inhibition: 35.5%

## COc1ccc([N+](=O)[O-])c2ccc(=O)oc12
[1]
  growth inhibition: -9.9%
[2]
  growth inhibition: 5.2%
[3]
  growth inhibition: -4.1%
[4]
  growth inhibition: -0.35%
[5]
  growth inhibition: 4.75%
[6]
  growth inhibition: 9.9%

## CC(=O)[CH-]C(=O)c1ccccc1.CC(=O)[CH-]C(=O)c1ccccc1.CCCCCCCCCCCCCCCCCC(=O)[O-].CCCCCCCCCCCCCCCCCC(=O)[O-].[Ti+4]
[1]
  growth inhibition: 11.2%
[2]
  growth inhibition: -11.2%
[3]
  growth inhibition: -6.55%
[4]
  growth inhibition: -9.7%
[5]
  growth inhibition: 2%
[6]
  growth inhibition: -0.45%

## Clc1ccc(C=NC23CC4CC(CC(C4)C2)C3)cc1Cl
[1]
  growth inhibition: -19.1%
[2]
  growth inhibition: -24.1%
[3]
  growth inhibition: -16.2%
[4]
  growth inhibition: 17.6%
[5]
  growth inhibition: 7.55%
[6]
  growth inhibition: 12%

## COc1ccccc1C(=O)N/N=C/c1ccc(O)cc1
[1]
  growth inhibition: 0%
[2]
  growth inhibition: 22.6%
[3]
  growth inhibition: 15.3%
[4]
  growth inhibition: -2.7%
[5]
  growth inhibition: 16.6%
[6]
  growth inhibition: 19.9%

## CC1=C(C(=O)NNC(=O)C[N+](C)(C)C)CC(C(=O)NNC(=O)C[N+](C)(C)C)=C(C)N1
[1]
  growth inhibition: -12.4%
[2]
  growth inhibition: -21.1%
[3]
  growth inhibition: -10.9%
[4]
  growth inhibition: -31.2%
[5]
  growth inhibition: -13.2%
[6]
  growth inhibition: -39.9%

## O=C(CC(c1ccccc1)C1CCCC1=O)c1ccccc1 (centres undefined)
[1]
  growth inhibition: 11.1%
[2]
  growth inhibition: 1.65%
[3]
  growth inhibition: 17.6%
[4]
  growth inhibition: -21.3%
[5]
  growth inhibition: 6.1%
[6]
  growth inhibition: 17.1%

## Nc1cccc2c([N+](=O)[O-])cccc12
[1]
  growth inhibition: 62.7%
[2]
  growth inhibition: 34.4%
[3]
  growth inhibition: 62.8%
[4]
  growth inhibition: 31.2%
[5]
  growth inhibition: 17%
[6]
  growth inhibition: 60.2%

## CCOC(CCC#N)c1ccc(C)cc1 (centres undefined)
[1]
  growth inhibition: 10.2%
[2]
  growth inhibition: 5.65%
[3]
  growth inhibition: 34.1%
[4]
  growth inhibition: 25.2%
[5]
  growth inhibition: 0.8%
[6]
  growth inhibition: 22.3%

## NNC(=O)c1ccccc1F
[1]
  growth inhibition: -19.6%
[2]
  growth inhibition: -19.4%
[3]
  growth inhibition: -16.3%
[4]
  growth inhibition: -4.7%
[5]
  growth inhibition: -10.2%
[6]
  growth inhibition: -19.2%

## O=C(O)COc1ccc(C(=O)O)cc1
[1]
  growth inhibition: 5.6%
[2]
  growth inhibition: -19.9%
[3]
  growth inhibition: 3.7%
[4]
  growth inhibition: -53.7%
[5]
  growth inhibition: -23.4%
[6]
  growth inhibition: -6.15%

## NC(=O)c1cccc(NC=O)c1
[1]
  growth inhibition: 5.3%
[2]
  growth inhibition: 6%
[3]
  growth inhibition: 22.1%
[4]
  growth inhibition: 29.7%
[5]
  growth inhibition: 4.45%
[6]
  growth inhibition: 25.8%

## Nc1ccc(N=Nc2ccccc2)c(N)c1
[1]
  growth inhibition: 29.5%
[2]
  growth inhibition: 19.6%
[3]
  growth inhibition: 27%
[4]
  growth inhibition: -52.1%
[5]
  growth inhibition: 8.55%
[6]
  growth inhibition: 28.6%

## CCOc1ccc(Nc2nc(N)nc(N)c2N)cc1
[1]
  growth inhibition: 2.85%
[2]
  growth inhibition: 10.8%
[3]
  growth inhibition: -8.95%
[4]
  growth inhibition: -13.7%
[5]
  growth inhibition: -20.4%
[6]
  growth inhibition: 3.8%

## Nc1nc2c(c(=O)[nH]1)C(c1ccccc1)C(c1ccccc1)C2 (centres undefined)
[1]
  growth inhibition: -2.85%
[2]
  growth inhibition: -8.65%
[3]
  growth inhibition: 3.8%
[4]
  growth inhibition: -27.4%
[5]
  growth inhibition: -9.5%
[6]
  growth inhibition: 0.15%

## CCOC(=O)c1ccc(N)c(C(O)(C(F)(F)F)C(F)(F)F)c1
[1]
  growth inhibition: 94.5% (active)
[2]
  growth inhibition: 90.7% (active)
[3]
  growth inhibition: 94.1% (active)
[4]
  growth inhibition: 86.3% (active)
[5]
  growth inhibition: 92% (active)
[6]
  growth inhibition: 95.6% (active)

## O=C(NC(=O)C(F)(F)C(F)(F)F)Nc1cc(F)ccc1F
[1]
  growth inhibition: 5.15%
[2]
  growth inhibition: -2.05%
[3]
  growth inhibition: 1.45%
[4]
  growth inhibition: -38.8%
[5]
  growth inhibition: -6.55%
[6]
  growth inhibition: -29%

## CCCC(=O)NC(Nc1ccc(S(=O)(=O)Nc2nc(C)cc(C)n2)cc1)(C(F)(F)F)C(F)(F)F
[1]
  growth inhibition: -21.6%
[2]
  growth inhibition: -37.9%
[3]
  growth inhibition: -21.1%
[4]
  growth inhibition: 13.2%
[5]
  growth inhibition: -3.7%
[6]
  growth inhibition: -21.4%

## CC(C)(C)c1ccc(-c2nc3ccc([N+](=O)[O-])cc3c(=O)o2)cc1
[1]
  growth inhibition: 12.1%
[2]
  growth inhibition: 15.8%
[3]
  growth inhibition: 35%
[4]
  growth inhibition: -13.1%
[5]
  growth inhibition: 16.1%
[6]
  growth inhibition: 33.5%

## O=C(O)Cc1cc2cccc([N+](=O)[O-])c2[nH]1
[1]
  growth inhibition: 1.4%
[2]
  growth inhibition: 6.65%
[3]
  growth inhibition: 8.75%
[4]
  growth inhibition: -1.85%
[5]
  growth inhibition: -16.1%
[6]
  growth inhibition: 9.2%

## COC(=O)C(C(=O)OC)C(c1cccc([N+](=O)[O-])c1)C(N)c1ccccc1 (centres undefined)
[1]
  growth inhibition: 15.3%
[2]
  growth inhibition: -8.95%
[3]
  growth inhibition: -0.5%
[4]
  growth inhibition: 28.2%
[5]
  growth inhibition: 32.1%
[6]
  growth inhibition: 56.4%

## CCCCCC(=O)c1ccccc1
[1]
  growth inhibition: -27.9%
[2]
  growth inhibition: -16.5%
[3]
  growth inhibition: -19.3%
[4]
  growth inhibition: -23.9%
[5]
  growth inhibition: -8.8%
[6]
  growth inhibition: -6.1%

## C/C=C(/c1ccccc1)c1ccc(N(C)C)cc1
[1]
  growth inhibition: 2.25%
[2]
  growth inhibition: 0.85%
[3]
  growth inhibition: -10.1%
[4]
  growth inhibition: -4.7%
[5]
  growth inhibition: 9.2%
[6]
  growth inhibition: 4.35%

## Oc1ccccc1C=Nc1ccccc1N=Cc1ccccc1O.[Zn]
[1]
  growth inhibition: 6.45%
[2]
  growth inhibition: 4%
[3]
  growth inhibition: -3.45%
[4]
  growth inhibition: 26.5%
[5]
  growth inhibition: -4.05%
[6]
  growth inhibition: 12.9%

## C=CCN1C2Cc3cc(OC)c(OC)cc3C1Cc1cc(OC)c(OC)cc12
[1]
  growth inhibition: 0.15%
[2]
  growth inhibition: -19.2%
[3]
  growth inhibition: -23.6%
[4]
  growth inhibition: -6.45%
[5]
  growth inhibition: -16.2%
[6]
  growth inhibition: -10.3%

## CC(=O)OC1=CC(=O)N(C(=O)c2ccccc2)C1
[1]
  growth inhibition: -2.8%
[2]
  growth inhibition: -5.95%
[3]
  growth inhibition: -18.6%
[4]
  growth inhibition: -12.2%
[5]
  growth inhibition: 3.2%
[6]
  growth inhibition: -6.55%

## O=C(/C=C/C=C/c1ccccc1)CCc1ccccc1
[1]
  growth inhibition: 6.75%
[2]
  growth inhibition: 17.2%
[3]
  growth inhibition: 24.2%
[4]
  growth inhibition: 30.6%
[5]
  growth inhibition: 16.2%
[6]
  growth inhibition: -29.4%

## COc1ccc2nc(-c3ccccc3)c(=O)[nH]c2c1
[1]
  growth inhibition: 4.1%
[2]
  growth inhibition: 13.8%
[3]
  growth inhibition: 24.7%
[4]
  growth inhibition: 12.6%
[5]
  growth inhibition: 25.1%
[6]
  growth inhibition: 10.5%

## COC(=O)c1nc2c3c(cccc3c1C(=O)OC)Nc1ccccc1-2
[1]
  growth inhibition: -3.2%
[2]
  growth inhibition: 9.65%
[3]
  growth inhibition: 0.35%
[4]
  growth inhibition: 28.5%
[5]
  growth inhibition: 19.4%
[6]
  growth inhibition: -39.4%

## CCOC(=O)c1c2c(nc3c1CCCC3)CCCC2
[1]
  growth inhibition: 3.2%
[2]
  growth inhibition: 3.45%
[3]
  growth inhibition: -1.6%
[4]
  growth inhibition: -1.05%
[5]
  growth inhibition: 7.4%
[6]
  growth inhibition: -24.9%

## c1ccc(C2=NC3CCCCC3S2)cc1 (centres undefined)
[1]
  growth inhibition: 2.95%
[2]
  growth inhibition: -10.6%
[3]
  growth inhibition: 3.7%
[4]
  growth inhibition: -32.3%
[5]
  growth inhibition: -5.55%
[6]
  growth inhibition: -2.75%

## CCn1cnc2c(=O)n(C)c(=O)n(C)c21
[1]
  growth inhibition: -31.8%
[2]
  growth inhibition: -17.9%
[3]
  growth inhibition: 4%
[4]
  growth inhibition: -36%
[5]
  growth inhibition: -0.55%
[6]
  growth inhibition: -0.95%

## Cc1ccc(/C(C#N)=C/c2ccccc2)cc1
[1]
  growth inhibition: 32.8%
[2]
  growth inhibition: 26.4%
[3]
  growth inhibition: 21%
[4]
  growth inhibition: 19.6%
[5]
  growth inhibition: 18.8%
[6]
  growth inhibition: 9.65%

## CN(C)c1ccc(C=C(C(=O)O)C(=O)O)cc1
[1]
  growth inhibition: -5.2%
[2]
  growth inhibition: 15.3%
[3]
  growth inhibition: -8.1%
[4]
  growth inhibition: 19.4%
[5]
  growth inhibition: 15.7%
[6]
  growth inhibition: 15.5%

## COc1cccc(NCNC2Nc3ccccc3N2)c1
[1]
  growth inhibition: 25.1%
[2]
  growth inhibition: 10.1%
[3]
  growth inhibition: -0.75%
[4]
  growth inhibition: -23.4%
[5]
  growth inhibition: 18.4%
[6]
  growth inhibition: 19.8%

## O=C1OC(Oc2ccccc2OC2OC(=O)c3ccccc32)c2ccccc21 (centres undefined)
[1]
  growth inhibition: -6.9%
[2]
  growth inhibition: 3.7%
[3]
  growth inhibition: 0.4%
[4]
  growth inhibition: 5.95%
[5]
  growth inhibition: -5.05%
[6]
  growth inhibition: 9.85%
